Assay results published in PubChem BioAssay (NCATS).
Results filed as inconclusive are left out. Active and inactive are the calls of the source. Unless noted, calls come from the whole dose curve; as a rule, active = well fitted curve in the direction sought with a large enough effect; inconclusive = small, poorly fitted or top-dose-only effect, or another doubt; inactive = no such curve, though single readings can be large; an effect the other way counts as inactive or inconclusive.

Key:
[1] = molecular target: Ferritin light chain (Equus caballus) (UniProt P02791); assay: qHTS Validation Assay for Identification of Novel General Anesthetics (AID 2323)
Method in brief: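 Apoferritin from horse spleen (10 uM) was mixed with 1-aminoanthracene at 50% saturation in PBS, then compounds were added. After 10 min at room temperature, fluorescence was read (ex 380 nm, em 535 nm) and normalized to free-probe and complex controls.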

[2] = molecular target: ATP-dependent DNA helicase Q1 (Homo sapiens) (UniProt P46063); assay: qHTS Validation Assay for Inhibitors of RecQ-Like Dna Helicase 1 (RECQ1) (AID 2353)
Method in brief: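 RECQ1T1 50 nM; forked duplex (20 bp + 30-nt ss tails) 200 nM, ATP 2 mM final; pH 8.0, 2 mM MgCl2, 2.5 ug/ml poly(dI-dC); 15 min compound preincubation; discontinuous kinetic read over 2 h at RT.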

[3] = Cytometric Cell-Based qHTS for Inhibitors of the mTORC1 Signaling Pathway in MEF (Tsc2-/-, p53-/-) Cells (AID 2660);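 note: Tsc2 and p53 null MEFs carrying empty vector with compound for 24 h; percent of cells above a phospho-rpS6 to PI ratio cutoff in each well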
Method in brief: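 Immunofluorescence qHTS of rpS6 Ser235/236 phosphorylation: MEFs (Tsc2-/-, p53-/-) treated 24 h, 37 C, in DMEM + 10% FBS. Alexa-488 signal normalized to PI count, referenced to rapamycin (7.5 nM) and DMSO; PI cell number recorded for viability.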

[4] = High Content Imaging Cell-Based qHTS for Inhibitors of the mTORC1 Signaling Pathway in MEF (Tsc2-/-, p53-/-) Cells (AID 2666); conditions: at 38.3 µM (top of the series);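 note: percent of cells scored positive for phospho-rpS6 Ser235/236 immunostaining by imaging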
Method in brief: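 Inhibition of rpS6 phosphorylation is measured by immunofluorescence imaging in empty-vector Tsc2-/-, p53-/- mouse embryonic fibroblasts after 24 hrs compound exposure at 37 degree Celsius. Results are reported as % positive cells per well.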

[5] = High Content Imaging Cell-Based qHTS for Inhibitors of the mTORC1 Signaling Pathway in MEF Cells (AID 2667);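 note: Tsc2-/- p53-/- MEFs stably re-expressing wild-type Tsc2 exposed 24 h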
Method in brief: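 Fixed-cell imaging of phospho-S6 (Ser235/236, Alexa-488) after 24 hrs of compound treatment at 37 degree Celsius. Signal was normalized to Hoechst, and thresholds from the highest and lowest wells split cells into % active versus % non-active.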

[6] = Cytometry Cell-Based qHTS for Inhibitors of the mTORC1 Signaling Pathway in MEF cells (AID 2668);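 note: Tsc2-/- p53-/- mouse embryonic fibroblasts stably re-expressing wild-type Tsc2; percent cells positive for phospho-rpS6 Ser235/236 relative to propidium iodide stain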
Method in brief: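 Pathway inhibition in WT Tsc2-rescued Tsc2-/-, p53-/- MEFs is measured as the Alexa-488 phospho-rpS6 to propidium iodide intensity ratio after 24 hrs of compound at 37 degree Celsius. PI-stained cell number gives viability.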

[7] = Validation screen for small molecules that induce DNA re-replication in MCF 10A normal breast cells (AID 463097); note: nearly all actives have a fitted effect of over 60% in size
Method in brief: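 DNA re-replication was detected as a rise in nuclei with elevated Hoechst fluorescence after a 48 hr compound exposure of MCF 10A cells at 37 C.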

[8] = molecular target: Ubiquitin carboxyl-terminal hydrolase 2 (Homo sapiens) (UniProt O75604); assay: qHTS Validation Assay for Inhibitors of Ubiquitin-specific Protease USP2a Using CHOP2 as the Reporter (AID 463106)
Method in brief: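 Inhibition is expressed relative to NEM as the full-inhibition control, with concentration-response curves classed by fit quality, magnitude and activity. Enzyme (USP2 core, 10nM) meets 25nM Ub-CHOP2 after compound preincubation; readings are taken at 60min.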

[9] = molecular target: DNA polymerase III PolC-type (Bacillus subtilis (strain 168)) (UniProt P13267); assay: qHTS Validation Assay for the Inhibitors of DNA Replication in Gram-Positive Bacteria (AID 485295);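 note: reconstituted holoenzyme with PolC plus beta clamp SSB and primase; PicoGreen fluorescence of double-stranded DNA made on primed circular M13 template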
Method in brief: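 Primed replication of single-stranded M13Gori by a four-protein B. subtilis holoenzyme is measured at room temperature. Double-stranded product is quantified by PicoGreen fluorescence after an EDTA stop; inhibition is scaled between DMSO and EDTA controls.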

[10] = molecular target: Tumor susceptibility gene 101 protein (Homo sapiens) (UniProt Q99816); assay: qHTS Validation Assay for Iinhibitors of HIV-1 Budding by Blocking the Interaction of PTAP/TSG101 (AID 485342; calls by dose curve)
Method in brief: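 Fluorescence anisotropy measured PTAP-Tsg101 interaction. Final concentrations were 10 uM protein domain and 50 nM labeled peptide, equilibrated 20 min at room temperature.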

[11] = qHTS Validation Assay to Find Inhibitors of Chronic Active B-Cell Receptor Signaling (AID 485345; active = well fitted curve in the direction sought with a large enough effect in the main read-out, with a control signal flat, not every such curve was filed as active)
Method in brief: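 TMD8 ABC-DLBCL cells with dox-inducible green luciferase–IκBα fusion and red native luciferase; compounds 46 uM–3 nM, 4 h at 37C with doxycycline in 0.5% FBS IMDM. Green/red ratio normalized to basal and 10 uM MG-132.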

[12] = molecular target: Beta-2 adrenergic receptor (Homo sapiens) (UniProt P07550); assay: qHTS validation assay of beta-arrestin-biased ligands of beta2-adrenergic receptor (AID 485366)
Method in brief: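 Agonism was measured as beta-arrestin recruitment to recombinant beta2-AR, releasing tTA to drive luciferase. Cells were exposed for 18 hr at 37 degrees C to a series up to 46 microM. %Activity from corrected luminescence gave concentration-response curves.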

[13] = molecular target: ATP-dependent 6-phosphofructokinase (Trypanosoma brucei brucei) (UniProt O15648); assay: qHTS Validation Assay to Find Inhibitors of T. brucei phosphofructokinase (AID 485368); conditions: outcome: dose series up to 57.5 µM
Method in brief: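 ADP-Glo luminescence, two-step: residual ATP depleted, then ADP converted to ATP for luciferase. Enzyme 1.25 nM, F6P 0.5 mM, ATP 0.1 mM, pH 8.0 TEA buffer, 45 min RT. Curves fitted and classed by quality and efficacy.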

[14] = Quantitative high throughput screen for delayed death inhibitors of the malarial parasite plastid, 96 hour incubation (AID 488745);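 note: luciferase-expressing P. falciparum in erythrocytes at 2% hematocrit and 0.1% parasitemia; nearly all actives have a fitted effect of over 70% in size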
Method in brief: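 Readout is firefly luciferase luminescence from an integrated reporter in P. falciparum; lower signal marks inhibited growth. Cultures at 2% hematocrit and 0.1% parasitemia were treated with compound across two generations (96 h, 37 C, 5% CO2).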

[15] = Quantitative high throughput screen for delayed death inhibitors of the malarial parasite plastid, 48 hour incubation (AID 488752); note: nearly all actives have a fitted effect of over 65% in size
Method in brief: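 First, compound was pinned into RPMI 1640 medium containing 0.5% Albumax. Next, reporter-parasite-infected erythrocytes were added to 2% hematocrit and 0.1% parasitemia. After 48 h at 37 C under 5% CO2, luciferase detection reagent was added and luminescence read.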

[16] = molecular target: Thioredoxin reductase 1, cytoplasmic (Rattus norvegicus) (UniProt O89049); assay: qHTS Assay for Substrates of Mammalian Selenoprotein Thioredoxin Reductase 1 (TrxR1) (AID 488772);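 note: a drop in NADPH fluorescence below the no-compound background marks a TrxR1 substrate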
Method in brief: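 In this dual-purpose format, potential substrates are identified from the first fluorescence read after selenite addition, not from the 8-minute delta. Rat enzyme is preincubated with NADPH and then with compound at ~22 deg C.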

[17] = molecular target: Thioredoxin reductase 1, cytoplasmic (Rattus norvegicus) (UniProt O89049); assay: qHTS Assay for Inhibitors of Mammalian Selenoprotein Thioredoxin Reductase 1 (TrxR1) (AID 488773); conditions: Potency: inhibition;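 note: drop in NADPH fluorescence over an 8 min run after selenite addition; nearly all actives have a fitted effect of over 40% in size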
Method in brief: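 Inhibition is scored from the loss of NADPH fluorescence between first and last reads of an 8-min kinetic run. Selenite (400 uM) was the substrate, added after 15 min compound preincubation at room temperature.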

[18] = molecular target: Flap endonuclease 1 (Homo sapiens) (UniProt P39748); assay: qHTS Validation Assay for the Inhibitors of Human Flap endonuclease 1 (FEN1) (AID 488816)
Method in brief: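 Steps: add FEN1 (10 nM reagent) or buffer only; pin compounds; hold 15 min at room temperature; start with substrate, 50 nM final; read at 0 and 15 min; correct, normalize and fit a four-parameter Hill curve.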

[19] = molecular target: RecQ-like DNA helicase BLM (Homo sapiens) (UniProt P54132); assay: qHTS Validation Assay for Inhibitors of Bloom's syndrome helicase (BLM) (AID 2364)
Method in brief: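 BLM 50 nM in 25 mM Tris-HCl pH 8.0, 5 mM NaCl, 2 mM MgCl2, 1 mM DTT, 0.01% Tween-20, 2.5 ug/ml poly(dI-dC); 15 min cpd preinc, RT. Start: 200 nM forked DNA + 2 mM ATP (final). TAMRA read, 2 reads 2 h apart.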

Measured: Potency

Chain of Thioredoxin reductase 1, cytoplasmic (Rattus norvegicus) (O89049 whole entry, looked up): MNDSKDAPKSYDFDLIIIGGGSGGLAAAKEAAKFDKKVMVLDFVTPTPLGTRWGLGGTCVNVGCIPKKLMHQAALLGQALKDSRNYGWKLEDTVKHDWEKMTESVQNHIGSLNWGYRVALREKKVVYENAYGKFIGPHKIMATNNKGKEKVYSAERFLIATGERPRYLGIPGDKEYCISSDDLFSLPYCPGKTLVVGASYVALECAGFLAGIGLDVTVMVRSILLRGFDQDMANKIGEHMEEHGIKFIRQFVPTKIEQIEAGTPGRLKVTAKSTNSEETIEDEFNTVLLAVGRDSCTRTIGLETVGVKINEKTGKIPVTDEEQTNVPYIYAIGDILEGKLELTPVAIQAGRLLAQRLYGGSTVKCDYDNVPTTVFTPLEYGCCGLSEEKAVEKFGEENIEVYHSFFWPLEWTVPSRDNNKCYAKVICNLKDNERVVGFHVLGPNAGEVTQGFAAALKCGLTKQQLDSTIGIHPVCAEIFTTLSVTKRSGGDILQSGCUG
Chain of Ubiquitin carboxyl-terminal hydrolase 2 (Homo sapiens) (O75604 whole entry, looked up): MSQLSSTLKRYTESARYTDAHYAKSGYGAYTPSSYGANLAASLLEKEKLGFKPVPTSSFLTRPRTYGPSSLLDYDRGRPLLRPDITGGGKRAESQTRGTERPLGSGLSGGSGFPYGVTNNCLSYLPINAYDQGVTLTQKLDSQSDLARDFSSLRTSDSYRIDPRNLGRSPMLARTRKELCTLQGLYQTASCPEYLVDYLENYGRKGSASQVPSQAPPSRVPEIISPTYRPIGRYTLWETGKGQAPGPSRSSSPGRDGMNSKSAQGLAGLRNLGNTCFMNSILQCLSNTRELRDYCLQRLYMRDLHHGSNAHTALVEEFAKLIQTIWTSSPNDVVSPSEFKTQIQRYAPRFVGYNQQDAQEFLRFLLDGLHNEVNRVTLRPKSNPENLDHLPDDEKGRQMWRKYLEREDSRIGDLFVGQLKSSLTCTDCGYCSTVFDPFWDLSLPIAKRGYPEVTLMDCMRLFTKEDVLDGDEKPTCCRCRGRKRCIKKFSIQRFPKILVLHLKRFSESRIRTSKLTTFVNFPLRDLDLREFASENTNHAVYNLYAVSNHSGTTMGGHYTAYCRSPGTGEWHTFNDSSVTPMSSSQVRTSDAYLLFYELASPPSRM
Chain of Beta-2 adrenergic receptor (Homo sapiens) (P07550 whole entry, looked up): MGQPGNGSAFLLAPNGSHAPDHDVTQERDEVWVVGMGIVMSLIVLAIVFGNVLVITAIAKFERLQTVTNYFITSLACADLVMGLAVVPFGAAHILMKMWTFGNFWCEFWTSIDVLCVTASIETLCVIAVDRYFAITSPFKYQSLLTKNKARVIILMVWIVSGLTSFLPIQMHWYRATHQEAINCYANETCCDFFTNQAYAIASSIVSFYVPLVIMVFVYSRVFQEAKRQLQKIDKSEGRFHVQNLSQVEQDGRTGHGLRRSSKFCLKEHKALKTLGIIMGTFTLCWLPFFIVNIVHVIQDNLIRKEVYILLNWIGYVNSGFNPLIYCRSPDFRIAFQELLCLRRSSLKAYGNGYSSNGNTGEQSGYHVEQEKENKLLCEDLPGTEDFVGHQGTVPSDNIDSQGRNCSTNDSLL
Chain of Tumor susceptibility gene 101 protein (Homo sapiens) (Q99816 whole entry, looked up, the tested form may be a part): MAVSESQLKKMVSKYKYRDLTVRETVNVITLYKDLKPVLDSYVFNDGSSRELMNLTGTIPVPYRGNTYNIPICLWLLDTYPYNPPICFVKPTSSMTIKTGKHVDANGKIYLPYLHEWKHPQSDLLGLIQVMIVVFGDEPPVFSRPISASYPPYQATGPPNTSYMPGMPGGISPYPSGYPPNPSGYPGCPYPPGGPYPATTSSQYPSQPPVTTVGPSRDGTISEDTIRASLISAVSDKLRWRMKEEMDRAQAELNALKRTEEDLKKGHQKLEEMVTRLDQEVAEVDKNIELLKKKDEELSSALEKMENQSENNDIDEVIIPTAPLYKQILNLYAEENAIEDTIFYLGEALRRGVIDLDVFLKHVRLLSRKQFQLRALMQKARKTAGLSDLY
Chain of DNA polymerase III PolC-type (Bacillus subtilis (strain 168)) (P13267 whole entry, looked up): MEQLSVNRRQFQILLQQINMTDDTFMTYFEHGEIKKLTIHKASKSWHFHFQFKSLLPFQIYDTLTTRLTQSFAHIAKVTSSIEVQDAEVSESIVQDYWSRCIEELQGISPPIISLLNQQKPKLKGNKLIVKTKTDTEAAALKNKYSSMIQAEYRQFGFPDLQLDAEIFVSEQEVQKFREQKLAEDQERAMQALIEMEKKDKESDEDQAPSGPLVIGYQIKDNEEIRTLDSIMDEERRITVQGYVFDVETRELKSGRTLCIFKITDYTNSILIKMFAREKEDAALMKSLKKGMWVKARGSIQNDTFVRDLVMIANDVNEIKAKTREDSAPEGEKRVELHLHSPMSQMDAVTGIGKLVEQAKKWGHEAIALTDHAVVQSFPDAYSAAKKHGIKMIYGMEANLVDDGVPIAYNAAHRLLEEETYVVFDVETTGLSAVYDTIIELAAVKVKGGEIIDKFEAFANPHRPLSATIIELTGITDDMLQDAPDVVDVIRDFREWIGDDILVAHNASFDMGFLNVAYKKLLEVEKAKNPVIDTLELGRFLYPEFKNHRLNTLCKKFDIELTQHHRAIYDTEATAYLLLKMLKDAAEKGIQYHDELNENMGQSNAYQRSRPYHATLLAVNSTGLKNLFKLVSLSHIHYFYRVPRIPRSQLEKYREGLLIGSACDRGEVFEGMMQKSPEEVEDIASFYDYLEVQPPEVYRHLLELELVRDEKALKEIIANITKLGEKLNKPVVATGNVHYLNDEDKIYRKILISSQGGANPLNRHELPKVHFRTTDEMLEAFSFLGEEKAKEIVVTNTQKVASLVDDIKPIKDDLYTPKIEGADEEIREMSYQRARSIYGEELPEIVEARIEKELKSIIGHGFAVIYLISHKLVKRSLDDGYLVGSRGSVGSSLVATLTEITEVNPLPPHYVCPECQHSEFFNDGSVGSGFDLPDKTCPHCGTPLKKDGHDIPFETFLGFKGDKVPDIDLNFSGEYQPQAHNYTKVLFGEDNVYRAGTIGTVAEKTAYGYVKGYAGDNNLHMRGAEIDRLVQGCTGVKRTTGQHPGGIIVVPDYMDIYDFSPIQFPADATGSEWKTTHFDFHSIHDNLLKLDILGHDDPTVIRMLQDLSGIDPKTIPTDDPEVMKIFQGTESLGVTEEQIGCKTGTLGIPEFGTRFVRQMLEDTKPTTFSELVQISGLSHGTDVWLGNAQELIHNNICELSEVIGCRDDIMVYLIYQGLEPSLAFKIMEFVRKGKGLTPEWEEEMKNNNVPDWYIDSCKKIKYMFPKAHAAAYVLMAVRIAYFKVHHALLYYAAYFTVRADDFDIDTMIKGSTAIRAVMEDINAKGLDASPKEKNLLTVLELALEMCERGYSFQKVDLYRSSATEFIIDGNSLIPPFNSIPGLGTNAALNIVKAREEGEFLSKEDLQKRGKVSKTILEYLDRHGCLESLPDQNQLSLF
Chain of ATP-dependent 6-phosphofructokinase (Trypanosoma brucei brucei) (O15648 whole entry, looked up): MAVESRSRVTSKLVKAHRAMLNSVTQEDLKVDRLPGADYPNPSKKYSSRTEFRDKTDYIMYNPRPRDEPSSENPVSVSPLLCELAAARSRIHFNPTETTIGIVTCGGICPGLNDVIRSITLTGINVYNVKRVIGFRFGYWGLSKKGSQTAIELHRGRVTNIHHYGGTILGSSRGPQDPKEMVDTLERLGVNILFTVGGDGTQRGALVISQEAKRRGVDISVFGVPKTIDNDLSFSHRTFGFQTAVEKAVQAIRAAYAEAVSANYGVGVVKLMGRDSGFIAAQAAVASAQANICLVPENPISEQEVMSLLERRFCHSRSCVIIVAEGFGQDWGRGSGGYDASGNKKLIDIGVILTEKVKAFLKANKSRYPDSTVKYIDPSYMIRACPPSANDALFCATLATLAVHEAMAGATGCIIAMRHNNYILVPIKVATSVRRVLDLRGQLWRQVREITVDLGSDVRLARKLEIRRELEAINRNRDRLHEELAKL
Chain of Ferritin light chain (Equus caballus) (P02791 2-175 limits assumed): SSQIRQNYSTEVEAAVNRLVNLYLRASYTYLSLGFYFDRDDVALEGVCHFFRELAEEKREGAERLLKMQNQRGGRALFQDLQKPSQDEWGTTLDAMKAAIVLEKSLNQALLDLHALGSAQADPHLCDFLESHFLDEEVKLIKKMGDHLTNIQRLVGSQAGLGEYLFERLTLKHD
Chain of Flap endonuclease 1 (Homo sapiens) (P39748 whole entry, looked up): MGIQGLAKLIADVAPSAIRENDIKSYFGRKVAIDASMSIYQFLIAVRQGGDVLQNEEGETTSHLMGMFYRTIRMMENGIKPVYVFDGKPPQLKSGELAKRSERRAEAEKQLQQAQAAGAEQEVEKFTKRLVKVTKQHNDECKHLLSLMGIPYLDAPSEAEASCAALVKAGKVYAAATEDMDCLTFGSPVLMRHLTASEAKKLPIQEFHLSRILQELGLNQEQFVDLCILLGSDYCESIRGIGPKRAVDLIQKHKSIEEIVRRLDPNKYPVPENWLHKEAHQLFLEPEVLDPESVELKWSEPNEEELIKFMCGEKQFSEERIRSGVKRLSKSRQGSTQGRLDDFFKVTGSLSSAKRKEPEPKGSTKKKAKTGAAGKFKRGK

Clc1cccc(Cl)c1NC1=NCCN1
not listed: [19]
inactive: all other assays above

CC(C)NCC(O)COc1ccc(COCCOC(C)C)cc1 (centres undefined)
not listed: [12]
inactive: all other assays above

O=C1CCC(N2C(=O)c3ccccc3C2=O)C(=O)N1 (centres undefined)
not listed: [19]
inactive: all other assays above

CC(C[N+](C)(C)C)OC(N)=O (centres undefined)
inactive: all assays above

Cc1ccccc1C(OCCN(C)C)c1ccccc1 (centres undefined)
not listed: [19]
inactive: all other assays above

CC(=O)Oc1ccccc1C(=O)O
not listed: [19]
inactive: all other assays above
